What was measured:
Assay in all cases: DAPPL (digital affinity profiling via proximity ligation, sequencing); 10 mM Tris-HCl pH 7.5, 50 mM NaCl, 1 mM DTT, 4% glycerol, room temperature, 30 min; GST-TFs on glutathione beads, 16-mer random dsDNA library, 0.1% formaldehyde crosslink after washing; high values mean tight binding
FEV = molecular target: T1, FEV (Homo sapiens, UniProt Q99581 1-238); details: protein: recombinant; tags: N-terminal GST; dsDNA, one strand shown
T1 sequence: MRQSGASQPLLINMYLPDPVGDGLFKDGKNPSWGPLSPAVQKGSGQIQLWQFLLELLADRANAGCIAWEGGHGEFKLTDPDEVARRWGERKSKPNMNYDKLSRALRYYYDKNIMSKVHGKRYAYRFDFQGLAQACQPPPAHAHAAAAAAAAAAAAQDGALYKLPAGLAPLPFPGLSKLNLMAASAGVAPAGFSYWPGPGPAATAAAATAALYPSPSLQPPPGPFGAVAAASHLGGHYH
Method in brief: (§1)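 Binding signal is each hexamer's read frequency for a factor divided by its frequency in the tag-only sample. The factors were GST-fused human transcription factors from yeast, captured on glutathione beads, DNA-barcoded and pooled with that sample. Pools were incubated with 200 nmole of a random double-stranded 16-mer DNA library in Tris/NaCl/DTT/glycerol buffer at room temperature for 30 min, then washed, crosslinked with 0.1% formaldehyde, proximity-ligated with BsaI/T4 ligase (1 h, 37 °C), PCR-amplified and sequenced on an Illumina NextSeq500.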

ETV5 = ETV5 (Homo sapiens, UniProt P41161 1-510); details: protein: recombinant; tags: N-terminal GST; dsDNA, one strand shown
Method in brief: as §1

HSF1 = HSF1 (Homo sapiens, UniProt Q00613 1-529); details: protein: recombinant; tags: N-terminal GST; chain copies: 3; dsDNA, one strand shown
Method in brief: as §1

SPIC = molecular target: T2, SPIC (Homo sapiens, UniProt Q8N5J4 1-248); details: protein: recombinant; tags: N-terminal GST; dsDNA, one strand shown
T2 sequence: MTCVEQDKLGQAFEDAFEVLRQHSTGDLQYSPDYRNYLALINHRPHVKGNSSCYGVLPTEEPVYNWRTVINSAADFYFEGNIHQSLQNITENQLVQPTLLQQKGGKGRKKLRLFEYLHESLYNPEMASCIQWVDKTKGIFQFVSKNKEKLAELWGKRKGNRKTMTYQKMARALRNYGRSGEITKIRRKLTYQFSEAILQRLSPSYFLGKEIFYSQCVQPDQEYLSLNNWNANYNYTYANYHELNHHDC
Method in brief: as §1

ELF4 = ELF4 (Homo sapiens, UniProt Q99607 1-663); details: protein: recombinant; tags: N-terminal GST; dsDNA, one strand shown
Method in brief: as §1

ELK4 = molecular target: T3, ELK4 (Homo sapiens, UniProt P28324-2 1-405); details: protein: recombinant; tags: N-terminal GST; dsDNA, one strand shown
T3 sequence: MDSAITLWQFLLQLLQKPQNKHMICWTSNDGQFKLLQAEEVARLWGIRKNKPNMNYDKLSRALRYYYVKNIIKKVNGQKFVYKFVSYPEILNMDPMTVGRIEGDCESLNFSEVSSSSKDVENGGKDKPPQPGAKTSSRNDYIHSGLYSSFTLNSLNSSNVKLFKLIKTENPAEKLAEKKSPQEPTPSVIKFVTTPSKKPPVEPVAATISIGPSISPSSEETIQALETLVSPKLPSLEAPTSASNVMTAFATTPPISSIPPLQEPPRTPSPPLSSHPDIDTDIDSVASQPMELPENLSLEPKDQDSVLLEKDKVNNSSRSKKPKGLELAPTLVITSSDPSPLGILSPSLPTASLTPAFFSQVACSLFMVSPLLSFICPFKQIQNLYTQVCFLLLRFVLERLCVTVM
Method in brief: as §1

ETV2 = molecular target: T4, ETV2 (Homo sapiens, UniProt O00321 1-342); details: protein: recombinant; tags: N-terminal GST; dsDNA, one strand shown
T4 sequence: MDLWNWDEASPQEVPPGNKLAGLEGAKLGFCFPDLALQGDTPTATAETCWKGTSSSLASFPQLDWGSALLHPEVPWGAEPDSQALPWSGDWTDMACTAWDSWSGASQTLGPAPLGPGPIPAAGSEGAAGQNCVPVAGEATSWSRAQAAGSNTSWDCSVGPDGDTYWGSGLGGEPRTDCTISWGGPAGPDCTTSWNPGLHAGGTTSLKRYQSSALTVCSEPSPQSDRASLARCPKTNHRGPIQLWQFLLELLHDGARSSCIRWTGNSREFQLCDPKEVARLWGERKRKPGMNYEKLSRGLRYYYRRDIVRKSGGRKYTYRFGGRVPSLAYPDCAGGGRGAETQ
Method in brief: as §1

ELF3 = molecular target: T5, ELF3 (Homo sapiens, UniProt P78545 1-371); details: protein: recombinant; tags: N-terminal GST; dsDNA, one strand shown
T5 sequence: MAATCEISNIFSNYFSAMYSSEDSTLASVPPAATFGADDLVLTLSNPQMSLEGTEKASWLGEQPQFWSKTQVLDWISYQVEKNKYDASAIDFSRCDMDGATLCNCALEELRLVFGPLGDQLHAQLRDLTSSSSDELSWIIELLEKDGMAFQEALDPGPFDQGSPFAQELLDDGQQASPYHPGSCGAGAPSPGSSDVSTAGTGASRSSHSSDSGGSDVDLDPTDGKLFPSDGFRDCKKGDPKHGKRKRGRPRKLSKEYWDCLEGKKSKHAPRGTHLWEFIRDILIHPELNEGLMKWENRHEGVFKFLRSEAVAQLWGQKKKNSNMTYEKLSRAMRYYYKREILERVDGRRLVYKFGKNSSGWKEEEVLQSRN
Method in brief: as §1

CRX = CRX (Homo sapiens, UniProt O43186 1-299); details: protein: recombinant; tags: N-terminal GST; dsDNA, one strand shown
Method in brief: as §1

ETV1 = ETV1 (Homo sapiens, UniProt P50549 1-477); details: protein: recombinant; tags: N-terminal GST; dsDNA, one strand shown
Method in brief: as §1

ERF = molecular target: T6, ERF (Homo sapiens, UniProt P50548 1-548); details: protein: recombinant; tags: N-terminal GST; dsDNA, one strand shown
T6 sequence: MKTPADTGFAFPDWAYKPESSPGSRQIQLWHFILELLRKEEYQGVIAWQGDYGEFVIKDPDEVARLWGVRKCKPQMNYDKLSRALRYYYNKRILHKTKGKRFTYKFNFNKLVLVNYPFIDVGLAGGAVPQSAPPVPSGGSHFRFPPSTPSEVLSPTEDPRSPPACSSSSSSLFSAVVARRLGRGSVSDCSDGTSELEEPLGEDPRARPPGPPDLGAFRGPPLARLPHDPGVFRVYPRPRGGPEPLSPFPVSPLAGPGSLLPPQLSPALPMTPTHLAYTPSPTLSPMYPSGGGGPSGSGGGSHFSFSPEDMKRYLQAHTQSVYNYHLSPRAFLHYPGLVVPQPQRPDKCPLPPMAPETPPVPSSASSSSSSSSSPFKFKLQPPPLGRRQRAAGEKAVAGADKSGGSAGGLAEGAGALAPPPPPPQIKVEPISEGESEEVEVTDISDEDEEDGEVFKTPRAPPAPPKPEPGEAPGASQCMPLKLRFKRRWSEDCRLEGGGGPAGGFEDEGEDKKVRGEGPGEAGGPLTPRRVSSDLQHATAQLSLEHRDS
Method in brief: as §1

ETV3L = molecular target: T7, ETV3L (Homo sapiens, UniProt Q6ZN32 1-361); details: protein: recombinant; tags: N-terminal GST; dsDNA, one strand shown
T7 sequence: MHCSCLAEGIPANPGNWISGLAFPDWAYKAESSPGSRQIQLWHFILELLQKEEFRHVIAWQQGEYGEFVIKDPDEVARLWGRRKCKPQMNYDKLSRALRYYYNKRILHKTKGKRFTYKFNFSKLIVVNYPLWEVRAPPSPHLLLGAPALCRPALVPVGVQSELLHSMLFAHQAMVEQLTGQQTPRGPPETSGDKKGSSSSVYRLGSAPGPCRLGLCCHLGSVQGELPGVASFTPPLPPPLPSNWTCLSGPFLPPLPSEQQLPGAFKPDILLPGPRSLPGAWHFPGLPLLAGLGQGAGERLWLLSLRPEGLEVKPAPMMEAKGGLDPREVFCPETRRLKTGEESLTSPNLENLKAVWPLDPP
Method in brief: as §1

ETS2 = molecular target: T8, ETS2 (Homo sapiens, UniProt P15036 1-469); details: protein: recombinant; tags: N-terminal GST; dsDNA, one strand shown
T8 sequence: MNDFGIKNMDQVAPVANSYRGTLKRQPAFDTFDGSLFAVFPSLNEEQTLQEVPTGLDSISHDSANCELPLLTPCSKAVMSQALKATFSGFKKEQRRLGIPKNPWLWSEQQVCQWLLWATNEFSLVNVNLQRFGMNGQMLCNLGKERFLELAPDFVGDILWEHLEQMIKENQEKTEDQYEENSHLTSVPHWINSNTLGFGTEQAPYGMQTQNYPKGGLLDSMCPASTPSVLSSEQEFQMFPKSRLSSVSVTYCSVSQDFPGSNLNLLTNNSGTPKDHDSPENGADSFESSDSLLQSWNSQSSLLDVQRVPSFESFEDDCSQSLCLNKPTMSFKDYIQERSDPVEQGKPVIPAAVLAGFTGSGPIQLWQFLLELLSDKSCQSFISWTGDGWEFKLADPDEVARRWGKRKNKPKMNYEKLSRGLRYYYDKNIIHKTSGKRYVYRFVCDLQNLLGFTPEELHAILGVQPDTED
Method in brief: as §1

SPDEF = molecular target: T9, SPDEF (Homo sapiens, UniProt O95238 1-335); details: protein: recombinant; tags: N-terminal GST; dsDNA, one strand shown
T9 sequence: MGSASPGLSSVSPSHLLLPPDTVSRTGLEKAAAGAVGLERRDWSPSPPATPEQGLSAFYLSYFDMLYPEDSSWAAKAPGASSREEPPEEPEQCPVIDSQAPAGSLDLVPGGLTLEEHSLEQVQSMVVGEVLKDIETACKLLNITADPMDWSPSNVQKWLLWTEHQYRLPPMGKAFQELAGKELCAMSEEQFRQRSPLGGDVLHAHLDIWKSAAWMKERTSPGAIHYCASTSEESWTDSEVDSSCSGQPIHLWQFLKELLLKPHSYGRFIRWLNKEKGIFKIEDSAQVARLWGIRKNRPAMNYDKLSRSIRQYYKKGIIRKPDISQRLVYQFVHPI
Method in brief: as §1

ETV7 = molecular target: T10, ETV7 (Homo sapiens, UniProt Q9Y603 1-341); details: protein: recombinant; tags: N-terminal GST; dsDNA, one strand shown
T10 sequence: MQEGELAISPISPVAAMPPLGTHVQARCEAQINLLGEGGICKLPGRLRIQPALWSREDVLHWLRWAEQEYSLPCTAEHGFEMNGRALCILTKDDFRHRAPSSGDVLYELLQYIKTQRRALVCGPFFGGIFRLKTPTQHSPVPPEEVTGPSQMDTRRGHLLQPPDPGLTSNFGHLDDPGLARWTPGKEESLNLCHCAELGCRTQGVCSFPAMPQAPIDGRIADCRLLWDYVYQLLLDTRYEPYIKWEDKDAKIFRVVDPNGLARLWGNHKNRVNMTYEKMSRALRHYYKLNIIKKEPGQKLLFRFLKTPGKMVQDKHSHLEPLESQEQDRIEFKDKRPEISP
Method in brief: as §1

ELF5 = molecular target: T11, ELF5 (Homo sapiens, UniProt Q9UKW6-2 1-255); details: protein: recombinant; tags: N-terminal GST; dsDNA, one strand shown
T11 sequence: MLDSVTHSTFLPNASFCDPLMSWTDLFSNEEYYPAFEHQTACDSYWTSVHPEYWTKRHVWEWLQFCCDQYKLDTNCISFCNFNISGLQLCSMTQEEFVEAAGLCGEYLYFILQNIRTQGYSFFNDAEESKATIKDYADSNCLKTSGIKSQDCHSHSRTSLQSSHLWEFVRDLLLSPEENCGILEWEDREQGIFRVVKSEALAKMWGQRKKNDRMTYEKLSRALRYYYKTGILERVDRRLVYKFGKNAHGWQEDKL
Method in brief: as §1

ETV3 = molecular target: T12, ETV3 (Homo sapiens, UniProt P41162-2 1-143); details: protein: recombinant; tags: N-terminal GST; dsDNA, one strand shown
T12 sequence: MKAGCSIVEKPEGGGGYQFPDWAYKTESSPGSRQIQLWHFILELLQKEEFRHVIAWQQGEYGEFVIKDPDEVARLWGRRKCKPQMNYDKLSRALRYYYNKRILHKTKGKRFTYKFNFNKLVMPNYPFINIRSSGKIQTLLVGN
Method in brief: as §1

ETV6 = ETV6 (Homo sapiens, UniProt P41212 1-452); details: protein: recombinant; tags: N-terminal GST; dsDNA, one strand shown
Method in brief: as §1

HSF1, sequence (Q00613 whole entry): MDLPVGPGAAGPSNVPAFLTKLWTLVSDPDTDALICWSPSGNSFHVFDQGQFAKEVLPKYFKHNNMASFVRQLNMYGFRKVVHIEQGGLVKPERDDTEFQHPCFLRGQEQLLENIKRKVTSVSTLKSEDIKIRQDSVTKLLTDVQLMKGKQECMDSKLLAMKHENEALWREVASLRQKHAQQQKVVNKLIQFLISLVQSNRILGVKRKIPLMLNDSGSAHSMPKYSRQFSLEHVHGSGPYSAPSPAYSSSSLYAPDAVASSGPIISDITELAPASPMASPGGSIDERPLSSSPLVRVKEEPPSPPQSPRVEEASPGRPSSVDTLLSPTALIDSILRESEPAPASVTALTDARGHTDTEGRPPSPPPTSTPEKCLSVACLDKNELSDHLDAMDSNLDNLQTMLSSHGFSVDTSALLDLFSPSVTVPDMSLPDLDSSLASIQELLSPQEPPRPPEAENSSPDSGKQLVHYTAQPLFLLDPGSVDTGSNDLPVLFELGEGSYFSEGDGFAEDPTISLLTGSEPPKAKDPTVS
ETV6, sequence (P41212 whole entry): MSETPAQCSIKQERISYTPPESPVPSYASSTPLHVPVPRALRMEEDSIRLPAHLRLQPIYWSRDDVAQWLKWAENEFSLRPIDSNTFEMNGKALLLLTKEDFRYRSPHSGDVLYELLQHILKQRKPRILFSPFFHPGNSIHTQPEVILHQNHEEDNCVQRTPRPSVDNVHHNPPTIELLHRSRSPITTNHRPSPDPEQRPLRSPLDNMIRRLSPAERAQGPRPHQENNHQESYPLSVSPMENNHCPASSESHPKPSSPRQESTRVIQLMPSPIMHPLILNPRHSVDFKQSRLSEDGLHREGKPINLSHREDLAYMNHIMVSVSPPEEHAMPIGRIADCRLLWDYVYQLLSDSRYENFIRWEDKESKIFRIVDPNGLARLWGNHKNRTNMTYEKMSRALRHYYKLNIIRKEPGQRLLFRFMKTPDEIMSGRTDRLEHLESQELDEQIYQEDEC
CRX, sequence (O43186 whole entry): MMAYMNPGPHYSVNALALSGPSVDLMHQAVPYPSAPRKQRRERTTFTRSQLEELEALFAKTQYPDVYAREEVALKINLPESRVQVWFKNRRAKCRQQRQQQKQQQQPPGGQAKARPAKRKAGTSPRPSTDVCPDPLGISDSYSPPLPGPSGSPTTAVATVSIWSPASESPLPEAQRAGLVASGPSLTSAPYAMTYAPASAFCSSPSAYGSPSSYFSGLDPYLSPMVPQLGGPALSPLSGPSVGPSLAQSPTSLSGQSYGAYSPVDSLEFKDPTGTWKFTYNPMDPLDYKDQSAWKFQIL
ETV1, sequence (P50549 whole entry): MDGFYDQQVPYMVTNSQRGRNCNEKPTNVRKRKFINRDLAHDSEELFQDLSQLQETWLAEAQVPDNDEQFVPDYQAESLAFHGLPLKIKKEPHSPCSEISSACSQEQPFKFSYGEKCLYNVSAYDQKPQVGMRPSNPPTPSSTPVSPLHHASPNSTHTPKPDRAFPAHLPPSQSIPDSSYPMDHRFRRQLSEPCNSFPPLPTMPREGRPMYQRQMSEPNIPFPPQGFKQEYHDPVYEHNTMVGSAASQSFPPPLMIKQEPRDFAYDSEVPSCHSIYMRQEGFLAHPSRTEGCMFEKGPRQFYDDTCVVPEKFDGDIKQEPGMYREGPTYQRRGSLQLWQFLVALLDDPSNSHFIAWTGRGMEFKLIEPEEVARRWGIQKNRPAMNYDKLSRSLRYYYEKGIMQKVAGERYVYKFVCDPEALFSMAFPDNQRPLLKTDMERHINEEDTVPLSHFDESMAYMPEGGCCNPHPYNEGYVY
ETV5, sequence (P41161 whole entry): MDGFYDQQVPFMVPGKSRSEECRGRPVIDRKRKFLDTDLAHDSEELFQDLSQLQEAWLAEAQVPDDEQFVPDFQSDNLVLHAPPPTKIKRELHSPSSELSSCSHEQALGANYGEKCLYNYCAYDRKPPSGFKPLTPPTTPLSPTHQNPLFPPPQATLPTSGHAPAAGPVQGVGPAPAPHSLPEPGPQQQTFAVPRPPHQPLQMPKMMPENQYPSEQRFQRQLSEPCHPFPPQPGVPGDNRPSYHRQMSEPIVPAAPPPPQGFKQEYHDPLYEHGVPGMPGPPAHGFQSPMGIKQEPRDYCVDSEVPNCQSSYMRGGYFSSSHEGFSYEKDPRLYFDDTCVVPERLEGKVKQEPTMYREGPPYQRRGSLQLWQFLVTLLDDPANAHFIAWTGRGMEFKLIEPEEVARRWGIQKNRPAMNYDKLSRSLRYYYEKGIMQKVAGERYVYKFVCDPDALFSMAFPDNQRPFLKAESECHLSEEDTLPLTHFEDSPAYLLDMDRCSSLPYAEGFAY
ELF4, sequence (Q99607 whole entry): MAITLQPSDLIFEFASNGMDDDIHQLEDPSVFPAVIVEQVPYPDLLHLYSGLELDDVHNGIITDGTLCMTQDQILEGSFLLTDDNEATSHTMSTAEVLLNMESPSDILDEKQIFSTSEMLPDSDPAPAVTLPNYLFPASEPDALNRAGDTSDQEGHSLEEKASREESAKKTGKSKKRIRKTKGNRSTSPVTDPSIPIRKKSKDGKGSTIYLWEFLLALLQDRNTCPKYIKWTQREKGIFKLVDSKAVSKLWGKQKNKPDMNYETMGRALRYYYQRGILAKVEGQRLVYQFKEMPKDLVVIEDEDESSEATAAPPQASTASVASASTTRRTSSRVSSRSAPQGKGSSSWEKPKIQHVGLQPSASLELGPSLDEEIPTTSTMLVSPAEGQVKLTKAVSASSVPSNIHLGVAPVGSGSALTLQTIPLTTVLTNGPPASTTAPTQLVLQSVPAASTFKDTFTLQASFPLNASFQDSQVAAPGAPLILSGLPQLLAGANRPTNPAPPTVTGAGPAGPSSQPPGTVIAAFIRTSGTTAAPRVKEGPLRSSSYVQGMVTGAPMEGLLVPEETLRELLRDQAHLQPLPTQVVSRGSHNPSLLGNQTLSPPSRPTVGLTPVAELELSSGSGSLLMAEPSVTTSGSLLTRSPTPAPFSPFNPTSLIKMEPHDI

CTAAAT
binding signal (FEV): 1.3 fold enrichment (6-mer frequency, TF over GST control) | binding signal (ETV5): 1.42 fold enrichment (6-mer frequency, TF over GST control) | binding signal (HSF1): 1.59 fold enrichment (6-mer frequency, TF over GST control) | binding signal (SPIC): 1.38 fold enrichment (6-mer frequency, TF over GST control) | binding signal (ELF4): 1.36 fold enrichment (6-mer frequency, TF over GST control) | binding signal (ELK4): 1.42 fold enrichment (6-mer frequency, TF over GST control) | binding signal (ETV2): 1.33 fold enrichment (6-mer frequency, TF over GST control) | binding signal (ELF3): 1.46 fold enrichment (6-mer frequency, TF over GST control) | binding signal (CRX): 1.9 fold enrichment (6-mer frequency, TF over GST control) | binding signal (ETV1): 1.42 fold enrichment (6-mer frequency, TF over GST control) | binding signal (ERF): 1.35 fold enrichment (6-mer frequency, TF over GST control) | binding signal (ETV3L): 1.43 fold enrichment (6-mer frequency, TF over GST control) | binding signal (ETS2): 1.38 fold enrichment (6-mer frequency, TF over GST control) | binding signal (SPDEF): 1.31 fold enrichment (6-mer frequency, TF over GST control) | binding signal (ETV7): 1.34 fold enrichment (6-mer frequency, TF over GST control) | binding signal (ELF5): 1.25 fold enrichment (6-mer frequency, TF over GST control) | binding signal (ETV3): 1.4 fold enrichment (6-mer frequency, TF over GST control) | binding signal (ETV6): 1.3 fold enrichment (6-mer frequency, TF over GST control)
